Whole data set: some 33,000 sequences, median “e-score” near -0.053, cut for the highest 2% near 0.38. Many of the other results were omitted from the sample, so the highest values are more common in it than they were.
Target: T1, SIX1 homeodomain (reference allele) (human, UniProt Q15475 108-198)
T1 sequence: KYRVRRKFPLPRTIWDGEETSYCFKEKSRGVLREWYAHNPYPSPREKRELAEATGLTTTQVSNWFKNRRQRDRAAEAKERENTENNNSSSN
Experiment: universal protein binding microarray; Universal all-10-mer PBM (8x60K, AMADID 030236), 300 nM GST-tagged protein, Alexa Fluor 488 anti-GST; buffer, salt, pH and temperature not stated (as in Berger); high values mean tight binding
Conditions: protein: ivt; tags: N-terminal GST; dsDNA, one strand shown
In short: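 Homeodomains carrying a GST tag were produced by in vitro transcription/translation, then quantified by anti-GST western blot against a recombinant GST standard curve. Duplicate applications at 300 nM final concentration were made to universal 'all 10-mer' protein binding microarrays in 8×60K format. The Universal PBM Analysis Suite was used to express binding as 8-mer E-scores.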

Sequence	binding signal [E-score]
GTGGACAC	0.182 ± 0.0385
CGTGTATA	0.247 ± 0.0518
ATCCATGC	0.253 ± 0.0158
CGGATAAA	0.275 ± 0.0785
AACATATA	0.235 ± 0.0646
GACACACC	0.165 ± 0.101
CCACGATC	0.195 ± 0.0938
ATACCGTA	0.391 ± 0.00392
CATATCAA	0.452 ± 0.0378
CCATATAC	0.29 ± 0.00643
ATCATAAC	0.2814 ± 0.00204
AGACGGTA	0.196 ± 0.0243
TATACGAA	0.164 ± 0.00791
ATCCGAAC	0.278 ± 0.0321
ATCCGGTG	0.405 ± 0.026
AATATCCA	0.2955 ± 0.00224
CCTACTCA	0.161 ± 0.0165
CCGGCATC	0.201 ± 0.0414
GGTATTGA	0.3862 ± 0.0022
GATGATGA	0.189 ± 0.0213
AGACCGAT	0.179 ± 0.0125
AACACCGA	0.228 ± 0.0289
AAATATCA	0.224 ± 0.158
CCGATGCG	0.215 ± 0.071
AGGATCCA	0.346 ± 0.0238

Sequence	binding signal [E-score]
AGGATACA	0.337 ± 0.0073
CGAGGATC	0.333 ± 0.023
ATCTGATG	0.156 ± 0.0564
CGGTACTC	0.176 ± 0.0493
ACGATTAA	0.152 ± 0.0367
GATCACAA	0.31 ± 0.0262
CGATTAAA	0.156 ± 0.0382
GACATATA	0.226 ± 0.0783
CTAAGATC	0.207 ± 0.011
AGCATGAT	0.2 ± 0.0238
CGGATCGC	0.395 ± 0.05
CCTATCCA	0.232 ± 0.0293
ACGGATTC	0.187 ± 0.0297
CAGGATCG	0.297 ± 0.0493
GCTATCAC	0.357 ± 0.0605
ATCACCTG	0.33 ± 0.0102
CCCTCATC	0.176 ± 0.0843
CCCGATCC	0.366 ± 0.0566
ACTGTATA	0.239 ± 0.0136
AGATGATA	0.432 ± 0.0425
GATCGAGC	0.218 ± 0.00887
ACACCATG	0.306 ± 0.0191
CTATATAC	0.275 ± 0.0339
GAAGATCC	0.297 ± 0.0273
CAATACTC	0.297 ± 0.043

Sequence	binding signal [E-score]
TAGTATCA	0.457 ± 0.0196
AACGTATA	0.167 ± 0.109
CATATCGC	0.424 ± 0.0197
AATACTAT	0.278 ± 0.0809
AGCGATAC	0.453 ± 0.01
AGATGGAT	0.328 ± 0.00364
CTATCTAC	0.24 ± 0.0207
CGAGATCG	0.207 ± 0.0304
ATCCGGCC	0.316 ± 0.022
CAATACGA	0.207 ± 0.026
TATATCGA	0.387 ± 0.0436
GACACGTA	0.211 ± 0.0335
AGATGATC	0.38 ± 0.0348
ATACATCC	0.365 ± 0.0231
GAGGATAC	0.403 ± 0.0104
CCTCCGGA	0.203 ± 0.0104
TCTCCAGA	0.165 ± 0.00783
ATAGTATA	0.29 ± 0.0405
CGACACCG	0.427 ± 0.0217
CGGAGATC	0.322 ± 0.00475
AGTTATCG	0.19 ± 0.0243
AGATAGCC	0.247 ± 0.0195
ACAATACG	0.25 ± 0.0363
ACACCAAA	0.263 ± 0.0137
ATCTTACC	0.296 ± 0.0402

Sequence	binding signal [E-score]
CGATAGGC	0.175 ± 0.0335
ACTATCAG	0.217 ± 0.0215
ATCCGTAG	0.225 ± 0.00492
TATCCAAA	0.297 ± 0.0104
AAATACCT	0.173 ± 0.0423
AGCGATCG	0.211 ± 0.0392
GAGTAATA	0.204 ± 0.00279
ATTATCTC	0.203 ± 0.126
AATATGCG	0.171 ± 0.0476
GATCCGCA	0.411 ± 0.0362
GAGTGATA	0.447 ± 0.0268
GATATTTA	0.157 ± 0.127
AAAGATAC	0.365 ± 0.0561
CGTATCCC	0.389 ± 0.00815
GCTGATCC	0.425 ± 0.0138
CATAACAC	0.161 ± 0.0101
GGATGATA	0.443 ± 0.0105
AGGATCGG	0.32 ± 0.0208
CAGATCAA	0.298 ± 0.00526
ATATTAGG	0.257 ± 0.0151
GCAAGATA	0.17 ± 0.0455
AGTAATAT	0.236 ± 0.0691
CGTATTCA	0.265 ± 0.0108
AGTGATAC	0.489 ± 0.00626
TAACACGA	0.19 ± 0.0238

Sequence	binding signal [E-score]
CATAAGAA	0.178 ± 0.0241
ATCACGCA	0.203 ± 0.00725
ATCTTGCA	0.216 ± 0.0388
GAGATCGC	0.27 ± 0.0213
AGTATACG	0.26 ± 0.0621
ATACAGCC	0.225 ± 0.1
AAATATCC	0.271 ± 0.0279
GGATTGTA	0.162 ± 0.0146
CTCGATGA	0.165 ± 0.00668
ATATCAAA	0.374 ± 0.0809
ATCCCCGA	0.368 ± 0.0273
ATCGTAGG	0.16 ± 0.0377
ATACCAAT	0.3482 ± 0.0028
ATCCCCCG	0.403 ± 0.00588
AGATCGCC	0.288 ± 0.0356
ACTGATAC	0.465 ± 0.00916
CCCATGGG	0.152 ± 0.0229
ATCTGATC	0.419 ± 0.0129
ATGAAACC	0.242 ± 0.0415
GAGCCGGA	0.166 ± 0.0429
ATCATCTC	0.371 ± 0.00868
CATGATAC	0.4813 ± 0.00335
ATCAATCG	0.266 ± 0.0101
CATCCACG	0.183 ± 0.0475
GGATCCCC	0.419 ± 0.0404

Sequence	binding signal [E-score]
ATATGTCG	0.272 ± 0.052
ATATACCG	0.393 ± 0.00521
ACGGATCC	0.386 ± 0.0442
GTCTCGTA	0.172 ± 0.0154
GGGATAAA	0.212 ± 0.0282
AGATTAAT	0.2 ± 0.0731
AAAGTATC	0.413 ± 0.0634
CTATCAAG	0.155 ± 0.0723
TATATACA	0.284 ± 0.0122
GGTAATAC	0.297 ± 0.025
ATGATAGC	0.379 ± 0.0583
ATCCTCGG	0.23 ± 0.0328
TAATCCAA	0.1853 ± 0.00116
CATAAACC	0.19 ± 0.0201
AATTGTGA	0.185 ± 0.0272
AATCCGCT	0.191 ± 0.0498
CCTATAGA	0.157 ± 0.037
CGCTGATC	0.279 ± 0.0361
TACTGACA	0.182 ± 0.0373
CAAACCCG	0.174 ± 0.0382
CTATCAAA	0.258 ± 0.141
GCTTATCC	0.304 ± 0.0229
ATCTACTG	0.22 ± 0.0235
AGAATATC	0.283 ± 0.121
ATCGATTC	0.2 ± 0.0315

Sequence	binding signal [E-score]
ATACCGCA	0.4061 ± 0.00272
AGAGATAG	0.153 ± 0.0279
ATGATACC	0.4885 ± 0.000523
ACTAATCT	0.192 ± 0.0141
ACGATCGT	0.154 ± 0.0131
GATACCGA	0.4164 ± 0.00268
ATGGATCG	0.345 ± 0.0571
GACGATAC	0.453 ± 0.00476
GATACGTA	0.4288 ± 0.00319
ATAGCATA	0.218 ± 0.00716
AGTATAAT	0.265 ± 0.0967
TATACCCA	0.401 ± 0.0193
ATCCAAGC	0.169 ± 0.0665
CACCGATA	0.374 ± 0.0197
CATCCGCC	0.237 ± 0.0769
GAAGTATA	0.261 ± 0.108
CCCGATAG	0.205 ± 0.0789
CGCGGATA	0.3882 ± 0.00207
ATGTGATC	0.32 ± 0.0109
CGATATCA	0.444 ± 0.0437
GAATATCA	0.366 ± 0.0771
AGATCGTA	0.237 ± 0.00569
CGGATTGA	0.305 ± 0.0268
ATACATTA	0.223 ± 0.0139
GTGTCCAA	0.221 ± 0.057

Sequence	binding signal [E-score]
ATATCAGC	0.404 ± 0.0329
GCTGGATA	0.324 ± 0.0373
CGATCCCG	0.332 ± 0.04
CAATACCG	0.354 ± 0.0156
CATACACG	0.157 ± 0.0344
ATGGATAC	0.447 ± 0.0217
GATATGGA	0.423 ± 0.00533
GGTGTCAA	0.45408 ± 0.000177
ATACTTGA	0.222 ± 0.103
ATACTGAA	0.173 ± 0.0413
AGATATTA	0.234 ± 0.119
CGTATTAA	0.222 ± 0.0926
ATCGGTCG	0.225 ± 0.0271
GGGATACA	0.383 ± 0.0303
GTATAACA	0.238 ± 0.00858
TAAGGATA	0.276 ± 0.0458
AGATCAGA	0.215 ± 0.0541
ACGGATAT	0.4283 ± 0.00251
AAGATACA	0.265 ± 0.0451
ATATCACA	0.432 ± 0.0476
ACCCATCT	0.204 ± 0.0603
TACCCACA	0.196 ± 0.0401
ATACTTCC	0.241 ± 0.0829
GATCCTGA	0.301 ± 0.0202
CAGGTATC	0.4642 ± 0.00145

Sequence	binding signal [E-score]
AACGGTGT	0.253 ± 0.00261
AGGTGTCC	0.274 ± 0.042
CCCCATCA	0.152 ± 0.0305
AGTAAGAT	0.191 ± 0.00535
CTATCAGC	0.202 ± 0.00952
ATCTGGCC	0.181 ± 0.0229
CCATGATC	0.293 ± 0.0102
AATACCAT	0.296 ± 0.0291
ACACCGTA	0.344 ± 0.0258
CAGATAGC	0.171 ± 0.0462
CTATATCC	0.366 ± 0.00388
ACACCATC	0.312 ± 0.0186
ATAGAGGA	0.153 ± 0.03
GCGATCAC	0.354 ± 0.0376
CCACGATA	0.324 ± 0.0401
AGGGGTAT	0.451 ± 0.0124
ATATCTTA	0.345 ± 0.0615
AGATCCTA	0.2149 ± 0.00162
ATCCCTAC	0.307 ± 0.0295

Source: publication PMC10668032, “Altered binding affinity of SIX1-Q177R correlates with enhanced WNT5A and WNT pathway effector expression in Wilms tumor”
